Measurements: PubChem BioAssay AID1851 (National Center for Advancing Translational Sciences (NCATS), 2009)
About 5,700 (36%) of roughly 16,000 compounds were called active. Another 24% or so got no clear call; they are omitted. Calls follow the shape of the dose curve; as a rule, active = well fitted curve in the direction sought with a large enough effect; inconclusive = small, poorly fitted or top-dose-only effect, or effect the other way; inactive = no such curve, though single readings can be large or run the other way. The list shows a part of the results.
% is scaled to controls: 0 for no effect and ±100 for the full control effect.

These compounds were tested against Cytochrome P450 1A2 (Homo sapiens) (UniProt P05177) (assay: Cytochrome panel assay with activity outcomes). Details: recombinant CYP, pro-luciferin dealkylation, luminescence, p450-cyp1a2; series mostly up to 57.1 µM; activity, negative = inhibition: at the top concentration.
Chain of Cytochrome P450 1A2 (Homo sapiens) (P05177 whole entry, looked up): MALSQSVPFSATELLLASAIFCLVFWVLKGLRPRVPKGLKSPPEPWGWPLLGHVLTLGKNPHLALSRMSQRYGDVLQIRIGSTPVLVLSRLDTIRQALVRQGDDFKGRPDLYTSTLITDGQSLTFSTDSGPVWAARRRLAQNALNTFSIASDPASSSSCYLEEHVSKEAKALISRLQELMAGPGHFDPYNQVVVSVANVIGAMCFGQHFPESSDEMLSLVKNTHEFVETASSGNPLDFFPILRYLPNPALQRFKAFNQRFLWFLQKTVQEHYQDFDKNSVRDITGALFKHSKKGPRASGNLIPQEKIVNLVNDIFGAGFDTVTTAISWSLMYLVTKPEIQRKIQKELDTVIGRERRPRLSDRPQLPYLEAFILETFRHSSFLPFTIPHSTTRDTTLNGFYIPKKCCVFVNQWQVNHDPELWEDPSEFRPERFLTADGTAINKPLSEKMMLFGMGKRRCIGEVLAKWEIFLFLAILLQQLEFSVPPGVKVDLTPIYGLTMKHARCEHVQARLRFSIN
For COc1ccccc1-c1cc(Nc2ccn[nH]2)ncn1, the AC50 was 631 nM (active).
For COC(=O)c1sccc1NC(=O)CSc1ccc(Cl)cc1, the AC50 was 14100 nM (active).
For CS(=O)(=O)N(CC(=O)Nc1c(F)cccc1F)c1ccc(C23CC4CC(CC(C4)C2)C3)cc1, the “activity, negative = inhibition” value was -15.3% (inactive).
CO[C@H]1COC(=O)[C@H](C)NC(=O)C/C=C\[C@@H](C)[C@H](OC)COC(=O)[C@@H](OCc2ccccc2)/C=C\[C@@H]1C was tested, and the activity, negative = inhibition was -11.8% [at 11.4 µM] (inactive).
O=C(CC1CCCC1)Nc1ccc2c(c1)CCC2 was tested, and the AC50 was 15800 nM (active).
With N/C(=N\OC(=O)Cc1ccc(-c2ccccc2)cc1)c1cccc([N+](=O)[O-])c1 the AC50 was 14100 nM (active).
In the case of CC(=O)NC1=NC(=O)C(C)S1 (stereo not drawn), the “activity, negative = inhibition” value was 1.33% (inactive).
In the case of COC(=O)c1sccc1NC(=O)CSc1cc(Cl)ccc1Cl, the AC50 was 2510 nM (active).
In the case of CN1CCCC2(CCN(C(=O)c3cccn3C)CC2)C1, the “activity, negative = inhibition” value was -19.9% (inactive).
For O=C(CN1CCN(c2ccc(Cl)cc2)CC1)Nc1cccc(F)c1, the AC50 was 12600 nM (active).
For CSc1nnnc2ccccc12, the AC50 was 3160 nM (active).
For Cc1ccc(S(=O)(=O)N2CCC(C(=O)NCCCOC(C)C)CC2)cc1, the “activity, negative = inhibition” value was -2.51% (inactive).
With Cc1ccc(NC(=O)CN(C)C(=O)CSc2n[nH]c(N)n2)cc1 the “activity, negative = inhibition” value was 8.75% (inactive).
CCOC(=O)N1CCN(C(=O)c2ccc(OC)c(OC)c2)CC1 was tested, and the “activity, negative = inhibition” value was -0.0485% (inactive).
With CC1=CC2=NC(=O)CC(C)(C(=O)N(CC(=O)NC(C)(C)C)Cc3cccs3)N2C=C1 (stereo not drawn) the “activity, negative = inhibition” value was 11.6% (inactive).
For Cn1c2c(c(=O)n(C)c1=O)[C@@H]1c3c(ccc4ccccc34)OC[C@@H]1CO2, the “activity, negative = inhibition” value was -2.25% (inactive).
With COc1ccc2cc(CCC(C)=O)ccc2c1 the AC50 was 398 nM (active).
CCOc1cccc(/C(O)=C2/C(=O)C(=O)N(Cc3cccnc3)C2c2ccco2)c1 (stereo not drawn) was tested, and the “activity, negative = inhibition” value was -3.35% (inactive).
CCCn1nc(Oc2nc(NCC)nc(NC(C)C)n2)ccc1=O was tested, and the “activity, negative = inhibition” value was -6.37% (inactive).
With COc1cccc([C@@H]2Oc3ccc(OC)cc3/C(=N/OC[C@@H](C)[C@H](OCc3ccccc3)C(C)C)[C@@H]2O)c1 the activity, negative = inhibition was -6.71% [at 11.4 µM] (inactive).
With O=C(CCNS(=O)(=O)c1cccs1)N1CCc2ccccc2C1 the AC50 was 15800 nM (active).
O=c1c(CCc2ccccc2)nc2cncnc2n1C1CC1 was tested, and the AC50 was 6310 nM (active).
With COCc1nnc(NC(=O)CSc2ccc(C)cc2)s1 the AC50 was 12600 nM (active).
For N=C(N)N1CCc2ccccc2C1, the activity, negative = inhibition was -6.45% [at 25.6 µM] (inactive).
With O=C(O)[C@H]1C[C@H](C(=O)O)N1 the “activity, negative = inhibition” value was -1.37% (inactive).
FC(F)(F)c1ccccc1-c1nc(NC2CC2)c2ccccc2n1 was tested, and the AC50 was 398 nM (active).
For CC(C)c1cccc2cc3c(nc12)-c1cccc(=O)n1C3, the AC50 was 501 nM (active).
With CC(C)NC(=O)c1ccc2c(=O)n(Cc3ccco3)c(=S)[nH]c2c1 the AC50 was 15800 nM (active).
For CCCN(CC1CC1)c1nc(C)nc(Nc2c(Cl)cc(Cl)cc2Cl)c1Cl, the “activity, negative = inhibition” value was -15.7% (inactive).
In the case of CCOc1ccc(C(CC(=O)O)NC(=O)COc2ccccc2)cc1 (stereo not drawn), the “activity, negative = inhibition” value was 5.86% (inactive).
With CCOC(=O)N/N=C1/C[C@@H](O)[C@@H](O)[C@@H]2[C@@H]3C(=O)N([C@@H](C)c4ccccc4)C(=O)[C@H]3CC[C@H]12 the activity, negative = inhibition was 7.27% [at 11.4 µM] (inactive).
CCOc1ccc(CC(=O)Nc2sc(Cc3ccccc3)c(C)c2C(N)=O)cc1OCC was tested, and the “activity, negative = inhibition” value was -26.8% (inactive).
With CC(CC(=O)O)(CC(=O)O)c1ccccc1 the “activity, negative = inhibition” value was -0.666% [at 11.4 µM] (inactive).
CC(=O)c1[nH]c(C)c(C(C)=O)c1C was tested, and the AC50 was 708 nM (active).
For CCOC(=O)C[C@@H](C(=O)OCC)[C@@H]1CCCCC1=O, the activity, negative = inhibition was -6.2% [at 11.4 µM] (inactive).
With CNc1nc(-c2ccccc2C(F)(F)F)nc2ccccc12 the AC50 was 251 nM (active).
Cc1cc(C(C)(C)C)c(OCCCN2CCOCC2)c(C(C)(C)C)c1 was tested, and the “activity, negative = inhibition” value was -17.7% [at 2.29 µM] (inactive).
With CCc1ccc(N(C(=O)c2ccoc2C)C(C(=O)NC2CCCC2)c2ccc(OC)cc2)cc1 (stereo not drawn) the “activity, negative = inhibition” value was -10.9% (inactive).
With O=C(NNC(=O)c1ccccc1O)c1ccc(Cl)cc1 the “activity, negative = inhibition” value was -29.5% (inactive).
In the case of CCOC(=O)C(NC(C)=O)C(OC(C)=O)c1cccc(N(CCO)CCO)c1 (stereo not drawn), the “activity, negative = inhibition” value was -4.35% (inactive).
With Cc1cc(=O)[nH]c(-n2[nH]c3c(c2=O)CCCC3)n1 the “activity, negative = inhibition” value was -21.9% (inactive).
For CCSC(N)=Nc1ccc(C(F)(F)F)cc1, the AC50 was 2510 nM (active).
For Cc1cnc(NC(=O)CSc2ccc(Cl)cc2)s1, the AC50 was 3160 nM (active).
CCSc1nc2c(c(=O)[nH]1)C(c1ccccn1)C1=C(CC(C)(C)CC1=O)N2 (stereo not drawn) was tested, and the “activity, negative = inhibition” value was -27.4% (inactive).
In the case of CCOC(=O)CCN1C(=O)[C@H]2[C@H]3[C@H](O)[C@H](O)C/C(=N/OC[C@@H](O)COCc4ccco4)[C@H]3CC[C@@H]2C1=O, the activity, negative = inhibition was -1.05% [at 11.4 µM] (inactive).
For FC(F)(F)c1ccccc1-c1nccc(NCc2ccccc2)n1, the AC50 was 12600 nM (active).
For CC[C@]1(c2ncc[nH]2)Cc2ccccc2O1, the “activity, negative = inhibition” value was -31% (inactive).
In the case of O=c1c(-c2cccs2)nc2cnc(Oc3cccc(Cl)c3)nc2n1C[C@H]1CCCO1, the AC50 was 3160 nM (active).
For O=C(O)CC[C@@]1(c2ccccc2)NC(=O)NC1=O, the activity, negative = inhibition was -11.4% [at 11.4 µM] (inactive).
For COc1cccc(/C=N/NC(=O)c2cc(-c3cccn3C)n[nH]2)c1, the AC50 was 6310 nM (active).
For CC(=O)N1CCN(c2ccc(NC(=O)c3ccc(C)cc3)cc2)CC1, the “activity, negative = inhibition” value was 0.154% (inactive).
With O=C(COc1ccc(Br)cc1)N1CCC(c2ccccc2)C1 (stereo not drawn) the AC50 was 3160 nM (active).
In the case of c1ccc2c(CN3CCN(Cc4c[nH]c5ccccc45)CC3)c[nH]c2c1, the activity, negative = inhibition was -18.1% [at 2.29 µM] (inactive).
For Clc1ccc(CSc2nnc(-c3sccc3-n3cccc3)o2)cc1, the AC50 was 2820 nM (active).
CC(C)OC(=O)C(CC(=O)O)N1CCOCC1 (stereo not drawn) was tested, and the “activity, negative = inhibition” value was 1.7% (inactive).
For O=C(Oc1ccccc1)N1CCC2(CCCN(c3ccccn3)C2)CC1, the AC50 was 20000 nM (active).
c1coc(CN2CCN(C(c3cccs3)c3nnnn3C3CCCC3)CC2)c1 (stereo not drawn) was tested, and the “activity, negative = inhibition” value was -10.2% (inactive).
In the case of Cc1nc2c(ccc3nc(NC(=O)c4ccc5c(c4)OCCO5)sc32)s1, the AC50 was 3160 nM (active).
For COc1ccc(-c2nc3cnc(Oc4cccc(Cl)c4)nc3n(C[C@H]3CCCO3)c2=O)cc1, the AC50 was 5010 nM (active).
CCCC1(C(=O)OC)C=C2C(=C(C)C(=O)C2C)CN1 (stereo not drawn) was tested, and the “activity, negative = inhibition” value was -20.6% (inactive).
In the case of CCn1c(=O)[nH]c2cc(Cl)c(Cl)cc21, the AC50 was 251 nM (active).
In the case of O=C(Cc1ccc(Br)cc1)OCC(=O)c1ccc2c(c1)OCCO2, the AC50 was 12600 nM (active).
CN(C)CCNc1ncnc2c1sc1nc(N3CCOCC3)c3c(c12)CC(C)(C)SC3 was tested, and the “activity, negative = inhibition” value was -27.4% (inactive).
For Cc1ccc(S(=O)(=O)N[C@H](C(=O)N2CCC(C(=O)NCC(=O)O)CC2)C(C)C)cc1, the “activity, negative = inhibition” value was 0.499% (inactive).
CC1CCCN(CCCNC(=O)C2CC(=O)N(c3ccc(F)c(Cl)c3)C2)C1 (stereo not drawn) was tested, and the “activity, negative = inhibition” value was -12.8% (inactive).
For Cn1ncc2c(Cl)ncnc21, the activity, negative = inhibition was -5.24% [at 11.4 µM] (inactive).
In the case of COC(=O)[C@@H](NC(=O)Nc1ccc(C(C)=O)cc1)C(C)C, the “activity, negative = inhibition” value was -4.26% (inactive).
O=C(O)CONC(=O)c1cc(OCC(F)(F)F)ccc1OCC(F)(F)F was tested, and the AC50 was “inactive”.
With CC(=O)c1c(N2CCC(C(N)=O)CC2)nc(=S)n(-c2ccccc2)c1C the “activity, negative = inhibition” value was -0.743% (inactive).
For O=C(c1cccc(C(F)(F)F)c1)N1CCC(O)(CS(=O)(=O)Cc2ccccc2)CC1, the “activity, negative = inhibition” value was 6.59% (inactive).
For CCc1c2c(nc3c(C(C)C)cccc13)-c1cccc(=O)n1C2, the AC50 was 398 nM (active).
With CC(NC(=O)c1cccc(F)c1)C(c1cccs1)N1CCN(C)CC1 (stereo not drawn) the “activity, negative = inhibition” value was -4.46% (inactive).
For CCS(=O)(=O)NCCc1cc2ccc(C)cc2[nH]c1=O, the AC50 was 20000 nM (active).
Cc1[nH]c2ccccc2c1C(c1ccccn1)N1CCC(C)CC1 (stereo not drawn) was tested, and the “activity, negative = inhibition” value was -17.7% (inactive).
In the case of Cc1ccc(C)n1N1C(=O)/C(=C\c2ccc(Cl)cc2)SC1=S, the AC50 was 1580 nM (active).
With CC(C)Cn1c(-c2nn(C)cc2Cl)n[nH]c1=S the AC50 was 25100 nM (active).
N#Cc1cccc(-c2nc3cnc(N4CCOCC4)nc3n(C3CC3)c2=O)c1 was tested, and the AC50 was 2510 nM (active).
In the case of CC1(C)[C@@H]2CC[C@]1(C)[C@@H](OC(=O)/C=C\c1ccccc1)C2, the activity, negative = inhibition was -3.39% [at 2.29 µM] (inactive).
With CNC(=O)Oc1ccc2c(c1)[C@@]1(C)CCN(C)[C@@H]1N2C the “activity, negative = inhibition” value was -15.8% (inactive).
In the case of O=c1oc2cc(Oc3c([N+](=O)[O-])cc(C(F)(F)F)cc3[N+](=O)[O-])ccc2c2c1CCCC2, the AC50 was 3160 nM (active).
In the case of Cc1c(C(=O)Nc2ccc(OCc3ccccc3)cc2)cccc1[N+](=O)[O-], the “activity, negative = inhibition” value was -26.7% (inactive).
With Nc1ccc(N2C(=O)c3ccccc3C2=O)c(Cl)c1 the “activity, negative = inhibition” value was -17.8% (inactive).
With COc1ccc2cc(C(=O)CCC(=O)O)ccc2c1 the AC50 was 794 nM (active).
For CCCCN1C(=O)C(NC(=O)c2cccnc2)(C(F)(F)F)C2=C1CC(C)(C)CC2=O (stereo not drawn), the “activity, negative = inhibition” value was 3.24% (inactive).
COc1ccccc1OCCn1cc(C(=O)c2ccco2)c2ccccc21 was tested, and the AC50 was 2510 nM (active).
In the case of O=c1cnc2cnc(Nc3ccccc3)nc2n1C1CC1, the AC50 was 631 nM (active).
With CN1C(=O)/C(=N\OC(=O)c2cccc3ccccc23)c2ccccc21 the AC50 was 7080 nM (active).
CCCCCCCOC1(c2ccccc2)OC(=O)c2ccccc21 (stereo not drawn) was tested, and the AC50 was “inactive”.
O=C(O)c1ccc(OCc2ccccc2)c(Cl)c1 was tested, and the activity, negative = inhibition was -3.18% [at 2.29 µM] (inactive).
With C=C1CC[C@H](O)C/C1=C/C=C1\CCC[C@]2(C)[C@H]1CC[C@H]2[C@@H](C)/C=C\[C@@H](C)C(C)C the activity, negative = inhibition was 0.111% [at 25.6 µM] (inactive).
NC(=O)c1ccc(C2SCC(=O)N2Cc2ccccc2)cc1 (stereo not drawn) was tested, and the “activity, negative = inhibition” value was -13.7% (inactive).
In the case of CCOc1cc(CNCCO)cc(Br)c1OCc1ccccc1Cl, the AC50 was 158 nM (active).
For CCCCCCCCC(=O)NCc1cc(OC)c(O)cc1I, the AC50 was 12600 nM (active).
In the case of CCN1CCCC1CNC(=O)C(=O)Nc1ccc(OC)cc1 (stereo not drawn), the “activity, negative = inhibition” value was -24.6% (inactive).
For CC(C)c1cccc2c([Si](C)(C)C)c3c(nc12)-c1cccc(=O)n1C3, the AC50 was 15800 nM (active).
With O=C1CC(=O)N(CCc2ccc(F)cc2)C(=O)N1 the “activity, negative = inhibition” value was 16.7% (inactive).
With C[C@]12CC[C@H]3c4ccc(O)cc4CC[C@@H]3[C@H]1C/C(=N/O)[C@H]2O the activity, negative = inhibition was -12.7% [at 11.4 µM] (inactive).
For CCc1cc2c(nc1CC)CCN(CC/C(C)=N/O[C@@H]1O[C@H](COC(C)=O)[C@H](OC(C)=O)[C@H](OC(C)=O)[C@H]1OC(C)=O)C2, the activity, negative = inhibition was 0.132% [at 11.4 µM] (inactive).
